{"source": "PubChem BioAssay (NCATS)", "note": "Records with an inconclusive call do not appear. Where a call stands in place of a potency, no number is given. The source made the active and inactive calls. Calls come from the whole dose curve; as a rule, active = well fitted inhibition curve with a large enough effect; inconclusive = small, poorly fitted or top-dose-only effect; inactive = flat fitted curve, though single readings scatter.", "data": [{"test_system": "CRL-7250", "assay": "qHTS assay to identify novel small-molecules to repurpose for Merkel cell carcinoma treatment (AID 1296009); note: nearly all actives have a fitted effect of over 60% in size", "settings": "MCC and control cell lines, CellTiter-Glo viability, 72 h; series mostly up to 92 µM", "in_short": "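Luminescence from CellTiter-Glo, read 10 min after addition at room temperature, reported viability following a 72 hr, 37 degree celsius treatment with NPC or MIPE compounds in titration; values normalized to plate controls.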", "values": [{"molecule": "COc1cnc(-n2cnc(C)n2)c2[nH]cc(C(=O)C(=O)N3CCN(C(=O)c4ccccc4)CC3)c12", "Potency": "inactive"}, {"molecule": "CC1CCC2(NC1)OC1C(=O)C3C4CCC5CC(O[C@@H]6O[C@H](CO)[C@@H](O)[C@H](O)[C@H]6O[C@@H]6O[C@@H](C)[C@H](O)[C@@H](O)[C@H]6O)CCC5(C)C4CCC3(C)C1C2C", "note": "(stereo not given in full)", "Potency": "inactive"}, {"molecule": "CC(C)=C1CC2[C@](C)(CC[C@@H](OC(=O)C3(C)OC3C)[C@@]2(C)O)CC1=O", "note": "(stereo not given in full)", "Potency": "inactive"}, {"molecule": "C=CC1C(O[C@@H]2O[C@H](CO)[C@@H](O)[C@H](O)[C@H]2O)OC=C(C(=O)OC)C1CC(=O)O", "note": "(stereo not given in full)", "Potency": "inactive"}, {"molecule": "COC(=O)c1cc(OC)c(O[C@@H]2O[C@@H](C)[C@H](O)[C@@H](O)[C@H]2O)c(OC)c1", "Potency": "inactive"}, {"molecule": "COc1ccc(O[C@@H]2O[C@H](CO)[C@@H](O)[C@H](O)[C@H]2O)cc1OC", "Potency": "inactive"}, {"molecule": "O=C(O)CC1(O)C(=O)Nc2ccccc21", "note": "(stereo not given)", "Potency": "inactive"}, {"molecule": "COCCOc1cnc2ccn([C@H](C)c3nnc4c(F)cc(-c5cnn(C)c5)cn34)c(=O)c2c1", "Potency": "inactive"}, {"molecule": "COc1cc([C@H]2OC[C@]3(OC(C)=O)[C@@H](c4ccc(O[C@@H]5O[C@H](CO)[C@@H](O)[C@H](O)[C@H]5O)c(OC)c4)OC[C@H]23)ccc1O", "Potency": "inactive"}, {"molecule": "O=S(=O)(NC1CCC(c2cc(F)ccc2F)(S(=O)(=O)c2ccc(Cl)cc2)CC1)C(F)(F)F", "note": "(stereo not given)", "Potency": "inactive"}, {"molecule": "Clc1ccc2c(c1)C1=NCCN1c1c(-c3noc(C4CC4)n3)ncn1-2", "Potency": "inactive"}, {"molecule": "O=C(OC[C@H]1O[C@@H](Oc2ccccc2COC(=O)C2(O)C=CCCC2O)[C@H](O)[C@@H](O)[C@@H]1O)c1ccccc1", "note": "(stereo not given in full)", "Potency": "inactive"}, {"molecule": "COc1cc(C[C@H]2COC(=O)[C@@H]2Cc2ccc(O)c(OC)c2)ccc1O", "Potency": "inactive"}, {"molecule": "COCC(=O)N1CCc2cc(-c3csc(NC(=O)c4cc(OC)cc(OC)c4)n3)ccc21", "Potency": "inactive"}, {"molecule": "NC(=O)[C@H]1CCCCc2c1[nH]c1ccc(Cl)cc21", "Potency": "inactive"}, {"molecule": "COc1ccc(S(=O)(=O)Nc2c(C)cc(C)cc2C)cc1", "Potency": "inactive"}, {"molecule": "CN1CCCC1Cc1c[nH]c2ccc(CCS(=O)(=O)c3ccccc3)cc12", "note": "(stereo not given)", "Potency": "inactive"}, {"molecule": "CC(C#N)C(C)O[C@@H]1O[C@H](CO)[C@@H](O)[C@H](O)[C@H]1O", "note": "(stereo not given in full)", "Potency": "inactive"}, {"molecule": "COc1c(O)cc2c(c1O)C(=O)O[C@H](C)[C@H]2O", "Potency": "inactive"}, {"molecule": "C[C@H]1O[C@@H](O[C@H]2CC[C@@]3(C)C(CC[C@]4(C)C3CC=C3C5CC(C)(C)CC[C@]5(C(=O)O)CC[C@]34C(=O)O)C2(C)C)[C@H](O)[C@@H](O)[C@@H]1O", "note": "(stereo not given in full)", "Potency": "inactive"}, {"molecule": "C/C=C/C=C/C(O)=C1/C(=O)[C@]2(C)C3/C(=C(O)/C=C/C=C/C)C(=O)C4(C)C1[C@]1(C)O[C@@]4(O)[C@@]3(C)O[C@@]12O", "Potency": "inactive"}, {"molecule": "Cc1c(N2C(=O)c3ccc(C(=O)O)cc3C2=O)c(=O)n(-c2ccccc2)n1C", "Potency": "inactive"}, {"molecule": "CCNC(=O)C1CC(F)(c2ccc(CN3CCCC3)c(F)c2)C1", "note": "(stereo not given)", "Potency": "inactive"}, {"molecule": "CC(=O)OC1C(OC(=O)c2ccccc2)C2C(C)(C)CCC(OC(C)=O)C2(C)C23CCC(C)(C2)C(=O)CC13", "note": "(stereo not given)", "Potency": "inactive"}, {"molecule": "NC(=O)C(O[C@@H]1O[C@H](CO[C@@H]2O[C@H](CO)[C@@H](O)[C@H](O)[C@H]2O)[C@@H](O)[C@H](O)[C@H]1O)c1ccccc1", "note": "(stereo not given in full)", "Potency": "inactive"}, {"molecule": "COC(=O)C(CC1(O)c2ccccc2N2C(=O)C(CC(C)C)NC21)n1cnc2ccccc2c1=O", "note": "(stereo not given)", "Potency": "inactive"}, {"molecule": "COc1cc(/C=C/C(=O)O)ccc1O[C@@H]1O[C@H](CO)[C@@H](O)[C@H](O)[C@H]1O[C@@H]1OC[C@](O)(CO)[C@H]1O", "Potency": "inactive"}, {"molecule": "NC(=O)c1cccc2[nH]c(-c3ccc(C4CCCN4)cc3F)nc12", "note": "(stereo not given)", "Potency": "inactive"}, {"molecule": "CC1(C)C2CC=C(COC3OC(COC4OCC(O)(CO)C4O)C(O)C(O)C3O)C1C2", "note": "(stereo not given)", "Potency": "inactive"}, {"molecule": "C=CC1(C)C=C2C(=O)CC3C(C)(C)CCCC3(C(=O)O)C2(O)CC1", "note": "(stereo not given)", "Potency": "inactive"}, {"molecule": "COc1cc(OC)cc(C(=O)Nc2ccc(Cl)c(-c3nc4ccc(N(C)C)cc4[nH]3)c2)c1", "Potency": "inactive"}, {"molecule": "CC(=O)c1ccc(O[C@@H]2O[C@H](CO[C@@H]3OC[C@@H](O)[C@H](O)[C@H]3O)[C@@H](O)[C@H](O)[C@H]2O)cc1", "Potency": "inactive"}, {"molecule": "CC(C)C[C@H](CC(=O)NO)C(=O)N[C@H](C(=O)N[C@@H](C)C(=O)NCCN)C(C)(C)C", "outcome": "inactive [at 9.27 µM]"}, {"molecule": "CC1OC(OC2CCC3(C)C(CCC4(C)C3CC=C3C5CC(C)(C)CCC5(C(=O)OC5OC(CO)C(O)C(O)C5O)CCC34C(=O)O)C2(C)C)C(O)C(O)C1O", "note": "(stereo not given)", "Potency": "inactive"}, {"molecule": "NC(=O)c1cccc(-c2cc(O)cc(OC(=O)NC3CCCCC3)c2)c1", "Potency": "inactive"}, {"molecule": "COc1cc(/C=C/C(=O)O[C@H]2[C@H](OC(=O)/C=C/c3cc(OC)c(O)c(OC)c3)O[C@H](CO[C@@H]3O[C@H](CO)[C@@H](O)[C@H](O)[C@H]3O)[C@@H](O)[C@@H]2O)ccc1O", "Potency": "inactive"}, {"molecule": "COc1cc(C)c(C(=O)O[C@@H]2[C@H](O)[C@@H](CO)O[C@H]2n2ccc(=O)[nH]c2=O)c(OC)c1", "Potency": "inactive"}, {"molecule": "COC(=O)C1=C2Nc3ccccc3C23CCN2CCCC(C(C)O)(C1)C23", "note": "(stereo not given)", "Potency": "inactive"}, {"molecule": "COC1=Cc2c(nc3n(c2=O)C(C)C(=O)NC3(O)C(C)C)OC=C1", "note": "(stereo not given)", "Potency": "inactive"}, {"molecule": "COC(O)(CC(C)C)C1Oc2cc(C)[nH]c(=O)c2O1", "note": "(stereo not given)", "Potency": "inactive"}]}]}
